# Experimental data published in the supplement of paper PMC12669032.
# Unmarked numbers belong to inactive results.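 The calls were made as follows: active = AUC reduced over 20% with Padj below 0.05 in at least 2 of 3 replicates; inactive = otherwise.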
# Test system: Bacteroides clarus
# Test: growth AUC relative to DMSO control (median of replicates) (fraction); higher = more growth (less inhibition), active = hit call of the paper
# Conditions: 20 µM; 24 h
# Method in brief: (§1)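 For each compound at 20 µM (1% DMSO), gut bacterial monocultures seeded at OD600 0.05 grew anaerobically in mGAM at 37 °C in round-bottom 96-well plates. Hourly OD600 readings over 24 h gave growth curves whose minimum OD was set to 0. Area under these curves was normalised to the plate median of solvent-only wells, or to row and column medians on the industrial chemical plate. Values are medians of three biological replicates grown on separate days.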
row,SMILES,growth AUC
1,COc1cc(OC)nc(NC(=O)[N-]S(=O)(=O)c2ncccc2OCC(F)(F)F)n1.[Na+],0.982
2,Cc1cc(Cl)ccc1N=CN(C)C.Cl,1.01
3,CCOCn1c(-c2ccc(Cl)cc2)c(C#N)c(Br)c1C(F)(F)F,0.956
4,CCOP(=S)(OCC)Oc1cnc2ccccc2n1,0.94
5,C#CCC1=C(C)C(OC(=O)C2C(C=C(C)C)C2(C)C)CC1=O (stereo not given),1.04
6,CCOP(=S)(OCC)SCCS(=O)CC (stereo not given),0.979
7,CO/N=C(/C(=O)OC)c1ccccc1CO/N=C(\C)c1cccc(C(F)(F)F)c1,0.897
8,CCSC(=O)N1CCCCCC1,0.974
9,COC(C)(C)CCCC(C)C/C=C/C(C)=C/C(=O)OC(C)C (stereo not given),0.989
10,Clc1c(Cl)c(Cl)c(Cl)c(Cl)c1Cl,1
11,C[C@@H]1C[C@@H]([C@H](O)CC2CC(=O)NC(=O)C2)C(=O)[C@@H](C)C1,1.02
12,CCS(=O)(=O)Cc1ccccc1OC(=O)NC,1
13,CC1CNC(=S)N1 (stereo not given),1.03
14,CCNc1nc(Cl)nc(NC(C)(C)C)n1,0.977
15,COP(=O)(OC)OC(Br)C(Cl)(Cl)Br (stereo not given),0.977
16,O=C(NC(=O)c1ccccc1Cl)Nc1ccc(OC(F)(F)F)cc1,0.964
17,O=C(O)C(Cl)Cl,0.966
18,CCCOc1nn(C(=O)[N-]S(=O)(=O)c2ccccc2C(=O)OC)c(=O)n1C.[Na+],0.979
19,Oc1ccc(Cl)cc1,0.952
20,C/C(=N\NC(=O)Nc1cc(F)cc(F)c1)c1ncccc1C(=O)[O-].[Na+],1.01
21,CCCN(CCOc1c(Cl)cc(Cl)cc1Cl)C(=O)n1ccnc1,0.967

# Test system: Bacteroides dorei
# Test: as above
# Conditions: 20 µM; 24 h
# Method in brief: as §1
row,SMILES,growth AUC
1,BrCCBr,1.02
2,O=C(O)c1ccc(Cl)nc1,0.985
3,N#CCNC(=O)c1cnccc1C(F)(F)F,1
4,O=C1c2ccccc2C(=O)N1SC(Cl)(Cl)Cl,1.04
5,CCC(CC)Nc1c([N+](=O)[O-])cc(C)c(C)c1[N+](=O)[O-],0.91
6,COc1ccc(/C(=C/C(=O)N2CCOCC2)c2ccc(Cl)cc2)cc1OC,0.93
7,CON(C)C(=O)Nc1ccc(Br)c(Cl)c1,1.08
8,COP(=S)(NC(C)C)Oc1ccc(C)cc1[N+](=O)[O-] (stereo not given),0.982
9,CCCCc1c(C)nc(N(C)C)[nH]c1=O,0.984
10,CCCSP(=S)(OCC)Oc1ccc(Cl)cc1Cl (stereo not given),0.98
11,O=S1(=O)OCC2C(CO1)C1(Cl)C(Cl)=C(Cl)C2(Cl)C1(Cl)Cl (stereo not given),0.962
12,Oc1ccc(-c2ccccc2)cc1,0.991
13,CC(C)(C)c1ccc(CSc2cnn(C(C)(C)C)c(=O)c2Cl)cc1,0.991
14,CCOc1ccc(C(C)(C)COCc2cccc(Oc3ccccc3)c2)cc1,0.967
15,CNC(=O)Oc1cccc2c1OC(C)(C)C2=O,1.02
16,CCOC(=O)N(C)C(=O)CSP(=S)(OCC)OCC,1.01
17,Nc1c(Cl)cc([N+](=O)[O-])cc1Cl,0.967
18,O=C1C(Cl)=C(Cl)C(=O)C(Cl)=C1Cl,0.978
19,COc1cc(OC)nc(NC(=O)[N-]S(=O)(=O)c2ncccc2OCC(F)(F)F)n1.[Na+],0.995
20,Cc1cc(Cl)ccc1N=CN(C)C.Cl,1.03

row,SMILES,growth AUC
1,CCOCn1c(-c2ccc(Cl)cc2)c(C#N)c(Br)c1C(F)(F)F,0.945
2,CCOP(=S)(OCC)Oc1cnc2ccccc2n1,0.993
3,C#CCC1=C(C)C(OC(=O)C2C(C=C(C)C)C2(C)C)CC1=O (stereo not given),0.964
4,CCOP(=S)(OCC)SCCS(=O)CC (stereo not given),0.985
5,CO/N=C(/C(=O)OC)c1ccccc1CO/N=C(\C)c1cccc(C(F)(F)F)c1,1.02
6,CCSC(=O)N1CCCCCC1,1
7,COC(C)(C)CCCC(C)C/C=C/C(C)=C/C(=O)OC(C)C (stereo not given),0.996
8,Clc1c(Cl)c(Cl)c(Cl)c(Cl)c1Cl,1.04
9,C[C@@H]1C[C@@H]([C@H](O)CC2CC(=O)NC(=O)C2)C(=O)[C@@H](C)C1,0.98
10,CCS(=O)(=O)Cc1ccccc1OC(=O)NC,0.994
11,CC1CNC(=S)N1 (stereo not given),1.04
12,CCNc1nc(Cl)nc(NC(C)(C)C)n1,0.978
13,COP(=O)(OC)OC(Br)C(Cl)(Cl)Br (stereo not given),0.986
14,O=C(NC(=O)c1ccccc1Cl)Nc1ccc(OC(F)(F)F)cc1,0.927
15,O=C(O)C(Cl)Cl,1.02
16,CCCOc1nn(C(=O)[N-]S(=O)(=O)c2ccccc2C(=O)OC)c(=O)n1C.[Na+],1.02
17,Oc1ccc(Cl)cc1,1.01
18,C/C(=N\NC(=O)Nc1cc(F)cc(F)c1)c1ncccc1C(=O)[O-].[Na+],0.77
19,CCCN(CCOc1c(Cl)cc(Cl)cc1Cl)C(=O)n1ccnc1,0.941
